According to PubChem BioAssay (NCI):
“And” between values parts separate entries of the source, which are not always exact repeats. Identical values can stand only once. Compounds without any hit were thinned out: in the full panel of roughly 83,000, 20% have a hit.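 Percent growth is the endpoint: 0 to 100 indicates growth inhibition (40 means 60% inhibition), 0 means no net growth, and negative values indicate cell death.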 Unmarked numbers belong to inactive results. The source made the active and inactive calls. Rule for the calls: active = growth percent below 10; inactive = the rest.

The compounds below were run on CAKI-1 renal (assay: NCI-60 one-dose screen, 48 h (100 = growth as untreated, 0 = no growth, -100 = all killed)). Settings: 10 µM unless noted.
CN(C)CCCn1c2nc(=O)[nH]c(=O)c-2nc2cc(Cl)c(Cl)cc21 showed a growth of 79%.
For C=C(CNCCc1ccc(O)cc1)[C@@H]1CC[C@]2(CO)CC[C@]3(C)[C@H](CC[C@@H]4[C@@]5(C)CCC(NCCc6ccc(O)cc6)C(C)(C)[C@@H]5CC[C@]43C)[C@@H]12 (some centres undefined), the growth was -57.7% (active).
O=C1/C(=C/c2cn(-c3ccccc3)nc2-c2ccccc2)SC(=S)N1c1ccc(Cl)cc1 showed a growth of 75.2%.
With CCCNNC(=O)/C=C/c1ccc(CNCCc2c(C)[nH]c3ccccc23)cc1 the growth was -4.92% [2.5 µM] (active).
In the case of C=CCNC(=O)Cc1c(-c2ccc(OC)cc2)oc2c(OC)c3c(c(OC)c12)OCO3, the growth is reported as 87.8%.
CC1=C2[C@@H](CC1)[C@]1(C)O[C@@](C(C)C)(C[C@H]1OC(=O)CO)[C@H]2OC(=O)C1CC1c1ccccc1 (some centres undefined) was tested, and the growth was 74.1%.
O=C([C@H]1C[C@H]1c1ccc(S(F)(F)(F)(F)F)cc1)N1CCN(c2cc(Cl)ccc2C(F)(F)F)CC1 was tested, and the growth was 67.3%.
For O=C(Cc1ccc(F)cc1)c1ccccc1, the growth was 106%.
With COc1cc2cc(NCc3ccncc3)nc(C)c2cc1OC the growth was 82.3%.
With CN1Cn2c(ccc2C(F)(F)F)C(=O)CS1(=O)=O the growth was 94.1%.
In the case of O=C1C=C(Nc2ccccc2)c2ncccc2C1=O, the growth is reported as -95.9% (active).
Work on C=C1C(=O)O[C@H]2[C@H]1CC/C(COC(=O)NCc1ccc(Cn3c(=O)sn(CCCI)c3=O)cc1)=C\CC[C@@]1(C)O[C@@H]21 yielded a growth of 33.7%.
With COc1ccc(Cn2cc(C(=O)Nc3cccnc3Nc3ccccc3)nn2)cc1 the growth was 88.4%.
For NNCCc1ccccc1, the growth was 99.7% and 88.3%.
With CCN(CC)CC#CCOC(=O)[C@]1(C)CCC[C@]2(C)c3ccc(C(C)C)cc3CC[C@@H]12 the growth was 94.5%.
With COc1cc2c(cc1OCCCOC1=C=C=C(c3ccc4c(c3)c3cc(-c5ccc(OCCCOc6cc7c(cc6OC)C(=O)N6CCC[C@H]6C=N7)cc5)ccc3n4S(=O)(=O)c3ccc(C)cc3)C=C1)N=C[C@@H]1CCCN1C2=O the growth was -19.8% (active).
With O=C(CCl)N(O)c1ccc(/C=C/c2ccccc2)cc1 the growth was 95.3% and 91.1%.
For COc1cc(/C=C/C(=O)c2ccc(NC(=O)CSc3nnc(-c4cc(-c5ccccc5)nc5ccccc45)n3-c3ccccc3)cc2)cc(OC)c1OC, the growth was 72.4%.
Compound Nc1[nH]nc(Nc2ccccc2)c1-c1nc2ccccc2s1 has a growth of 25.1%.
With C[C@]12CCc3c(ccc4cc(O)ccc34)[C@@H]1C[C@H](O)[C@@H]2O the growth was 77.5%.
Work on Cn1cc(-c2csc(-c3cn(CCOC(N)=O)c4ccccc34)n2)c2cccnc21 yielded a growth of 88.2%.
Work on C=C(CN1CC=CCC1)[C@@H]1CC[C@]2(COC(C)=O)CC[C@]3(C)[C@H](CC[C@@H]4[C@@]5(C)CC[C@H](O)C(C)(C)[C@@H]5CC[C@]43C)[C@@H]12 yielded a growth of 107%.
With C/C=C(/C)C(=O)O[C@@H]1CC(C)(C)CC2C34OC(=O)[C@@]21CC[C@@]3(C)[C@]1(C)CCC2C(C)(C)C(=O)CC[C@]2(C)C1C[C@@H]4Cl (some centres undefined) the growth was 79.9%.
For CC1=CC=C(NC(=O)/C=C/c2ccccc2)CC1Nc1nccc(-c2cccnc2)n1 (centres undefined), the growth was 32.5%.
With COc1ccc(-c2[nH]c3ccccc3c2-c2ccc(OC)cc2)cc1 the growth was 63.2%.
CC[C@]12CN3CCc4c([nH]c5ccccc45)[C@@](C(=O)OC)(c4cc5c(cc4OC)N(C)[C@H]4[C@@](O)(C(=O)OC)[C@H](OC(C)=O)[C@]6(CC)C=CCN7CC[C@]54[C@@H]76)CC(C3)[C@H]1O2 (some centres undefined) was tested, and the growth was 38.9%.
Compound CCCCC1=C(Br)C(=O)c2nc(C)ccc2C1=O has a growth of 85.9%.
For Nc1ncc(-c2ccc3ncnc(N4CCc5ccc(Cl)cc54)c3c2)cc1C(F)(F)F, the growth was -9.77% (active).
COc1ccc(-c2nnc3n(C)c(=O)c4ccccc4n23)cc1O showed a growth of 35.2%.
